# PubChem BioAssay
# Tested on: Noggin (protein binding on small-molecule microarray)
# Experiment: Noggin binders on small-molecule microarray, primary screen, biochemical, 635/667 nm fluorescence (AID 1095);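 note: score merges 667 nm feature fluorescence with signal to noise over triplicate slides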
# Conditions: 635 nm fluorescence, higher = more signal
row,Compound,composite z-score
1,COc1ccc(NC(=O)O[C@H]2[C@H](OC(=O)c3cc4ccccc4[nH]3)[C@@H](OC(=O)c3cc4ccccc4[nH]3)[C@@H](OC)O[C@@H]2CO)cc1,0.21
2,C=C(CCCC)C(=O)CC[C@H](OC(=O)c1cccnc1)c1ccc(OCCO)cc1,0.134
3,C=CCN1C(=O)[C@]2(Cc3ccccc3)N=C(c3ccc(OCCCO)cc3)O[C@@H]2c2ccccc21,1.2
4,CC(=O)NCCCC[C@@H]1NC(=O)[C@H]2C[C@@H](C(=O)NCCCCCNC(=O)CS)[C@@H](c3ccc(O)cc3)N2C1=O,-0.309
5,C=CCC(OC(C)=O)[C@@H]1[C@@H](N(Cc2cc3ccccc3o2)C(=O)Cc2ccc(OC)cc2)c2cc(OCCCO)ccc2N1C(=O)c1ccc2ccccc2c1 (stereo not given in full),-0.104
6,CC(c1ccccc1)C(O)C1C=CC2C(=O)N(c3ccccc3)C(=O)C2N1Nc1ccccc1 (stereo not given),0.833
7,COc1ccc([C@H]2C[C@H]3C(Br)=C[C@@]2(CO)C(=O)[C@]32CO2)cc1,-0.472
8,COCCOC(=O)N1C(=O)[C@@]2(c3cc(C#CCCO)ccc31)[C@H](c1ccc(OCCO)cc1)N1[C@H](c3ccccc3)[C@H](c3ccccc3)OC(=O)[C@H]1[C@@H]2C(N)=O,0.626
9,CCCCN1CC=CC23O[C@@H]4/C=C\CCCOC(=O)C4[C@H]2C(=O)N(CCCCCO)[C@@H]3C1=O (stereo not given in full),-1.16
10,NCCCCCCNC(=O)[C@H]1C[C@H]2C(=O)N[C@@H](Cc3ccccc3)C(=O)N2[C@H]1c1cccc(OCCO)c1,0.337
11,COc1ccc([Si](C)(C)[C@@H]2[C@@H](CCn3cc(CCO)nn3)O[C@]3(C(=O)N(Cc4cccc(N5C(=O)c6cccc7cccc5c67)c4)c4ccccc43)[C@H]2C)cc1,1.14
12,CC(=O)Nc1cc(Br)ccc1C(=O)NCc1ccccc1,-0.0557
13,CCCCCN1CC=CC23O[C@@H]4C=CCOC(=O)[C@@H]4[C@H]2C(=O)N(C(C)CO)[C@@H]3C1=O (stereo not given in full),-1
14,CCOC(=O)C1=C[C@@H](C(C)C)N(S(=O)(=O)c2ccc(C)cc2)[C@H]1c1ccccc1F,0.351
15,CS(=O)(=O)CCOC(=O)C1=CC(CCCO)=CC(C2CC2)N(Cc2cc3c(cc2Br)OCO3)C=C1C(=O)OCCS(C)(=O)=O (stereo not given),0.39
16,Cc1c(NC(=O)/C(C#N)=C/c2cccc([N+](=O)[O-])c2)c(=O)n(-c2ccccc2)n1C,0.21
17,C=CCN1Cc2ccccc2[C@@H]2OC(c3ccc(OCCCO)cc3)=N[C@]2(CCS(=O)(=O)c2ccccc2)C1=O,0.704
18,C=CCNC(=O)[C@@H]1[C@H]2C(=O)O[C@H](c3ccccc3)[C@H](c3ccccc3)N2[C@H](c2ccc(OCCO)cc2)[C@@]12C(=O)N(C(=O)OCCOC)c1ccc(C#CCC(C(=O)OC)C(=O)OC)cc12,1.18

row,Compound,composite z-score
1,CN1C(=O)C2C=CC(C(O)C=Cc3ccc([N+](=O)[O-])cc3)N(Nc3ccccc3)C2C1=O (stereo not given),0.577
2,COCCOC(=O)N1C(=O)[C@@]2(c3cc(C#CC4=CCCCC4)ccc31)[C@H](c1ccc(OCCO)cc1)N1[C@H](c3ccccc3)[C@H](c3ccccc3)OC(=O)[C@H]1[C@@H]2C(=O)N1CCc2cc(OC)c(OC)cc2C1,0.921
3,CC(C)CN1C(=O)[C@@]2(c3ccc([N+](=O)[O-])cc3)CC(=O)N(C3CCCCC3)[C@@H]2c2ccc(CO)cc21,-1.13
4,C#CCN1[C@H](/C=C/C2CC2)[C@H](Cc2ccccc2)OC(=O)[C@@H]1Cc1ccccc1,0.792
5,COc1ccccc1CN1C(=O)c2ccccc2[C@@]2(Cc3ccccc3N(CCCN(C)C)C2=O)[C@@H]1c1ccc(CO)cc1,0.395
6,COC(=O)[C@@]1(CCC(=O)OC(C)(C)C)N=C(c2ccc(OCCCO)cc2)O[C@H]1c1ccccc1,-0.105
7,O=C(O)[C@@]1(CCS(=O)(=O)c2ccccc2)N=C(c2ccc(OCCCO)cc2)O[C@H]1c1ccccc1,-0.0519
8,C=CCN(Cc1ccccc1)C(=O)C(c1cccs1)N(C(=O)/C=C\C(=O)O)c1ccc(CCOCCO)cc1 (stereo not given),-1.51
9,CC(C)NC(=O)[C@@H]1c2ccccc2C(=O)N(C(C)C)[C@H]1c1ccc(CO)cc1,-1.94
10,C=CCC(OC(C)=O)[C@@H]1[C@@H](N(Cc2ccc(-c3cccc(C(F)(F)F)c3)o2)C(=O)c2cccc3ccccc23)c2cc(OCCCO)ccc2N1C(=O)Cc1ccc2ccccc2c1 (stereo not given in full),0.01
11,COc1ccc([Si](C)(C)[C@@H]2[C@@H](CCn3cc([C@H](O)c4ccccc4)nn3)O[C@]3(C(=O)N(Cc4cccc(N5CCC5=O)c4)c4ccccc43)[C@H]2C)cc1,0.459
12,O=C(NCCN1CCOCC1)[C@@H]1c2ccccc2C(=O)N(Cc2cc(C(F)(F)F)cc(C(F)(F)F)c2)[C@H]1c1ccc(CO)cc1,-0.901
13,C=C(CCCC)/C(=C/C[C@H](OC(C)=O)c1ccccc1OCCO)c1cnc2ccccc2c1,0.788
14,COC(=O)[C@@]1(Cc2ccc(OC)cc2)[C@H]2c3cc(C(=O)N4CCCC4)n(CCc4ccc(O)c(O)c4)c3C[C@H]2CN1C(=O)c1ccccc1,-0.17
15,Cc1ccc(S[C@]2(C(=O)NCC(C)C)CC(=O)N(Cc3cc(C(F)(F)F)cc(C(F)(F)F)c3)[C@@H]2c2ccc(CO)cc2)cc1,-0.671
16,O=C(NC1CC1)[C@@H]1c2ccccc2C(=O)N(C2Cc3ccccc3C2)[C@H]1c1ccc(CO)cc1,0.976
17,O=C1OCCC=C[C@H]2OC34C=CCN(CCN5CCOCC5)C(=O)[C@H]3N(CCCCCO)C(=O)[C@@H]4C12 (stereo not given in full),0.0669
